Screens (PubChem)
An excerpt weighted towards active compounds, which were near 3.5% of everything screened.
GPR151 activ: activators of human GPR151, primary screen, cell-based, PathHunter beta-arrestin, luminescence; PathHunter beta-arrestin GPR151 cells; 650,000 tested, 1% active; activation, % at 11.2 µM; in the data active means activation above about 4.9%;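 further: 0% = median of compound wells and 100% = cells with positive control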
MITF inh: MITF inhibitors, primary screen, biochemical, AlphaScreen, human | Microphthalmia-associated transcription factor (Homo sapiens), O75030 | AlphaScreen MITF homodimerization, bead proximity signal | inhibition, % at 2.6 µM | 650,000 tested, 0.91% active; in the data active means inhibition above about 50%;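 further: 0% = vehicle wells with protein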
Target sequence (O75030 whole entry, looked up): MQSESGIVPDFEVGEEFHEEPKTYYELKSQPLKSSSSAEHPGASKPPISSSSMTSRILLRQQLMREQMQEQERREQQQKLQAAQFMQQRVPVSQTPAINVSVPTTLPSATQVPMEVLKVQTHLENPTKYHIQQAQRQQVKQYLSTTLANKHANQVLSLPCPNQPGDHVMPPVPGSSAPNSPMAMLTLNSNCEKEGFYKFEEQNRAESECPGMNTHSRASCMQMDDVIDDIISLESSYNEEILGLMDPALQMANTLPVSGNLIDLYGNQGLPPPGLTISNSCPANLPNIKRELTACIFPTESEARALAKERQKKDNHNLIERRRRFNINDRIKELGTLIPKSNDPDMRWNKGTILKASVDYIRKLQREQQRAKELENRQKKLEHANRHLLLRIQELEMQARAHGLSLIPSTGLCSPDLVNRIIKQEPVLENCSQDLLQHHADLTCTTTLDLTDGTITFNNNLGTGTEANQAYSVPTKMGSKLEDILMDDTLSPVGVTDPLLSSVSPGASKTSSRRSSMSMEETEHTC
TEAD-YAP block: TEAD-YAP interaction inhibition, primary screen, TEAD-YAP interaction inhibitor project, luminescence, HEK-TIYL cells | TEAD-Gal4/YAP UAS-luciferase luminescence | inhibition, % at 9.12 µM | 640,000 tested, 1.4% active | AID 1259422, 2018; in the data active means inhibition above about 32%;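 further: 0% = median of test compound wells and 100% = reference inhibitor wells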
FBW7 activator: FBW7 E3 ligase activators, primary screen, biochemical, AlphaScreen, human; normalized activity (activation), % at 26.1 µM; F-box/WD repeat-containing protein 7 (Homo sapiens), Q969H0; 650,000 tested, 0.13% active; AID 1259310, 2017; AlphaScreen FBW7–phospho-cyclin E peptide binding, activator screen; in the data active means normalized activity above about 1.9%;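 further: purified mutant Fbw7 with reduced substrate affinity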
Active calls of the source: *.

SMILES | GPR151 activ | MITF inh | TEAD-YAP block | FBW7 activator
Cc1ccc(OCCn2cc(C(=S)N3CCCC3)c3ccccc32)cc1C | 0 | 14 | 52* | 0
CCOC(=O)N1CCC(Nc2ncnc3c2cnn3-c2ccc(C)cc2C)CC1 | -1 | -6 | 39* | 0
NC(C(=O)Nc1ccc(-c2ccnc3[nH]ccc23)cc1)c1ccc(Cl)cc1 (configuration not stated) | 0 | 11 | 8 | 0
O=C(Nc1ccc(-c2cn[nH]n2)cc1)C1COc2ccc(F)cc2C1 (configuration not stated) | 2 | 0 | 34* | 0
Cc1nc(NCCCO)c2c(-c3cccs3)csc2n1 | 1 | 4 | 32* | 0
CC(=O)Nc1ccccc1N(C)S(=O)(=O)c1ccc(C)cc1 | 0 | -5 | 51* | 0
Cc1cnc(Nc2ccccc2)nc1NCc1cccc(C(F)(F)F)c1 | 2 | 6 | 50* | 0
Cc1ccc(-c2cccc3cnc(Nc4cccc(C(=O)N5CCN(C)CC5)c4)nc23)cn1 | 1 | 16 | 33* | 0
N#Cc1c2c(c(NCc3ccccn3)n3c1nc1ccccc13)CCC2 | 1 | 19 | 9 | 0
COc1ccc(OCC(O)CNCCC(C)C)c(C(C)(C)C)c1 (configuration not stated) | 0 | 31 | 0 | 0
O=C(Nc1cc(=O)[nH]c(=O)[nH]1)c1cccc(Cl)c1 | -2 | -5 | 40* | 0
COc1ccc(CCNc2cc(C)nc(Nc3ccc(N4CCOCC4)cc3)n2)cc1 | 4 | 22 | 60* | 0
COc1ccc(-c2cc(Nc3ccc(Oc4ccccc4)cc3)nc(N)n2)cn1 | 2 | 6 | 44* | 0
COc1ccc(NC(=O)c2ccccc2NC(=O)c2ccc(OC(C)=O)cc2)cc1 | 1 | -15 | -30 | 0
Cc1cc(C)nc(SCc2nc3ccccc3c(=O)[nH]2)n1 | 2 | 9 | -36 | 0
Cc1ccccc1C(=O)OCC(=O)c1cc(C)n(Cc2ccco2)c1C | -1 | 14 | 69* | 0
COc1ccc2cc(CN(Cc3ccco3)C(=O)Nc3ccccc3OC)c(=O)[nH]c2c1 | -1 | 16 | 54* | 0
NC(=O)c1ccccc1Nc1cc(NC(=O)Cc2ccc(F)cc2)ncc1F | -1 | 15 | 15 | 0
O=C(NCCOc1ccccc1)c1csc(Nc2ccncn2)n1 | -1 | 27 | -5 | 0
COc1ccccc1-c1nc2sc3c(c2c(=O)o1)CCCC3 | 3 | -3 | 68* | 0
COc1ccc(N2C(N)=C(C#N)C(c3ccsc3)C3=C2CCCC3=O)cc1 (configuration not stated) | 1 | 10 | 45* | 0
O=C(/C=C\Nc1cccc(F)c1)c1cccs1 | -2 | 8 | -4 | 0
Cc1occc1C(=O)Nc1c(C)n(C)n(-c2ccccc2)c1=O | 0 | 16 | 9 | 0
CCCCN(C)CC(=O)Nc1cc(N(C)C)nc2ccccc12 | 1 | 24 | 4 | 0
Cc1ccc2[nH]c(=O)c(CN(CC3CCCO3)S(=O)(=O)c3ccccc3)cc2c1 (configuration not stated) | 0 | -13 | -4 | 0
SMILES | GPR151 activ | MITF inh | TEAD-YAP block | FBW7 activator
O=C(CONC(=O)c1ccccc1)Nc1ccccc1C(=O)Nc1ccccc1 | 1 | 2 | -1 | 0
COc1ccc(/C=N/NC(=O)CSc2nnc(C)n2-c2ccccc2)cc1 | 1 | 11 | 4 | 0
OC(COc1ccccc1F)CN1CCN(c2ccccc2)CC1 (configuration not stated) | 4 | 2 | 7 | 0
Cc1ccc(-c2nc3cc(Cl)ccc3c(=O)o2)cc1C | -2 | -8 | -47 | 0
Fc1ccccc1Nc1nc(NCc2ccccc2)c2ccccc2n1 | 3 | -26 | 47* | 0
COc1ccc(C(=O)Nn2c(SCC(=O)N3CCCC3)nc3ccccc3c2=O)cc1 | 0 | 3 | 78* | 0
CC(C)c1nnc(SCC(=O)Nc2ccc(F)cc2)n1C | 2 | 1 | -6 | 0
CCN(CC)c1ccc(CN2CCC(O)CC2)cc1 | 0 | 7 | 12 | 0
CCc1cccc(OCC(=O)Nc2ccccc2C(=O)O)c1 | -1 | 9 | -27 | 1
CC(=O)Nc1cc(F)cc(-c2ccnc(Nc3ccc(-n4nc(C)nc4C)cc3)n2)c1 | 0 | 9 | 45* | 0
O=C1CCCC2=C1C(c1cccc([N+](=O)[O-])c1)Nc1ccc(C(=O)c3ccccc3)cc1N2 (configuration not stated) | 2 | 8 | 54* | 0
O=C1OC(c2ccc(-c3ccccc3)cc2)=N/C1=C\c1cccc(F)c1 | 0 | -3 | -3 | 0
COc1cc(Nc2cc(C)nc(N3CCc4ccccc4C3)n2)cc(OC)c1OC | 2 | 5 | 3 | 0
COc1cccc2cc(C(=O)Nc3ccccc3)/c(=N/O)oc12 | -1 | 14 | 34* | 0
Cn1ccc(CC(=O)N2CCc3ccc(NC(=O)c4ccccc4Cl)cc3C2)c1 | 0 | 1 | 43* | 0
c1ccc(-n2cnc3c(NC4CC4)nc(Nc4cnccn4)nc32)cc1 | 2 | 2 | 51* | 0
O=C(NCCCc1ccccc1)C1CCN(C(=O)N2CCOc3ccc(Cl)cc32)CC1 | 4 | 6 | 8 | 0
Fc1cc(-c2nc(Nc3cccc(Cn4ccnc4)c3)ncc2F)cc(N2CCOCC2)c1 | -2 | -2 | 94* | 0
COc1ccc(CCn2c(C)cc(C(=O)CSc3nc(N)cc(=O)[nH]3)c2C)cc1 | 0 | 7 | 33* | 0
Oc1c(C(c2ccncc2)N2CCCCC2)ccc2cccnc12 (configuration not stated) | 0 | 72* | 15 | 0
CC(C)n1c(-c2cccs2)nc2c(NCc3cccc(C(F)(F)F)c3)ncnc21 | 3 | -13 | 1 | 0
CC(=O)N1/C(=C/c2ccc(N(C)C)cc2)C(=O)c2ccccc21 | -1 | 43 | 46* | 0
Cc1[nH]c2ccc(-c3nnc(SCC(=O)N4CCCCC4C)o3)cc2c1C (configuration not stated) | 0 | -4 | 51* | 0
O=C(O)CN1C(=O)S/C(=C\c2ccc(F)cc2)C1=O | 0 | 6 | -6 | 0
Cc1cc(C(=O)N2CCc3ccccc32)n(-c2ccccc2)n1 | 1 | 3 | 35* | 0
SMILES | GPR151 activ | MITF inh | TEAD-YAP block | FBW7 activator
COc1cccc(OC)c1OCCCCNCCO | 1 | 31 | -5 | 0
Cn1c(N)c(/C=N/NC(=O)CC#N)c(=O)n(C)c1=O | 2 | -3 | -14 | 0
O=C(O)c1cc(N2C(=O)c3cccc4cc(Br)cc(c34)C2=O)ccc1O | 1 | 5 | -1 | 0
CC(=O)N1c2cc(C(c3ccccc3)(c3ccccc3)c3ccccc3)ccc2C(C)=CC1(C)C | -1 | 1 | -2 | 0
CCOC(=O)c1ccc(CN2C(=O)C(=O)c3cc(OC(F)(F)F)ccc32)o1 | -1 | -3 | 66* | 0
CNC(=O)C(Sc1ncnc2sc(C)c(C)c12)C(C)=O (configuration not stated) | 3 | 6 | 2 | 0
CC(C)c1nnc(C2CCN(C(=O)NCc3cccc4ccccc34)CC2)o1 | 4 | -2 | -3 | 2.0*
